This is a sample that favours compounds with a hit; in the whole collection about 10% have one here.
HEK cytotox: HEK 293 cell cytotoxicity; HEK 293 viability, ATP luminescence (CellTiter-Glo), 48-72 h; Potency, µM (highest dose often 115 µM), without a hit: at the highest dose activity change, negative = cytotoxicity, actives largely listed as inhibitors; hit rate 6.6% among 94,000; also: nearly all actives have a fitted effect of over 60% in size
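Pintool-delivered compounds were incubated with HEK 293 cells (250 cells/well) at 37 degree Celsius for 48 or 72 hr. ATP-dependent luminescence (CellTiter-Glo) then reported remaining viable cells.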
FLuc inh: inhibitors of firefly (Photinus pyralis) luciferase | hit rate 2.5% among 76,000 | AID 1347043 | Potency, µM (highest dose often 115 µM), most hits filed as inhibitors | P08659 | purified P. pyralis luciferase, luminescence, biochemical; also: nearly all actives have a fitted effect of over 65% in size
Target sequence (P08659 whole entry, looked up): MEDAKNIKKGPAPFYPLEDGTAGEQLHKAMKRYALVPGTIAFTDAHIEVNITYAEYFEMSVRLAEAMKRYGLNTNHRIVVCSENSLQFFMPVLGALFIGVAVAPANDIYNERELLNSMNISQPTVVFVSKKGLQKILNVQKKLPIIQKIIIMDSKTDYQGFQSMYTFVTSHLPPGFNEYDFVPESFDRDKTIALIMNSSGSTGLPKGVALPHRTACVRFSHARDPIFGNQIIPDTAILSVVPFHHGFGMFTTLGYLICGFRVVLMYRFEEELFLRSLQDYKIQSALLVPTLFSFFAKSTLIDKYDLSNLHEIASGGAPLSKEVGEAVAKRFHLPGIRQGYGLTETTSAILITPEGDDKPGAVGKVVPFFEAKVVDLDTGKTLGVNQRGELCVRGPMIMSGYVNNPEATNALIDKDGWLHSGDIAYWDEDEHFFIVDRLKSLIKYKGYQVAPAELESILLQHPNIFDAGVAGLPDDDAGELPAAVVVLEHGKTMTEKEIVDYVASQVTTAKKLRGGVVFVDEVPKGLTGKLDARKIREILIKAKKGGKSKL
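Inhibitors were tested against purified firefly luciferase in a biochemical, low-substrate format (both substrates at 10uM) and luminescence measured with a CCD imager.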
GPT2 inh: inhibitors of human GPT2 alanine aminotransferase; Recombinant GPT2, coupled pyruvate oxidase/HRP Amplex Red fluorescence; Potency, µM (highest dose often 57.7 µM), for inactives: at the top dose activity change, negative = inhibition, actives largely listed as inhibitors; Q8TD30; AID 1671188; hit rate 0.25% among 100,000; also: nearly all actives have a fitted effect of over 60% in size
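Fluorescence of coupled pyruvate oxidase/HRP/Amplex Red system (50uM Amplex, 30 min, dark) reports pyruvate formed by GPT2. Enzyme reaction: 10ng/uL GPT2, 2mM L-alanine, 250uM a-KG, 30 min room temperature, pH 7.5; 50uM AOA control.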
3T3 cytotox: NIH 3T3 cell cytotoxicity; Potency, µM (series often up to 96.7 µM), for inactives: top-dose activity change, negative = cytotoxicity, hits mostly inhibitors; hit rate 4.3% among 94,000; NIH 3T3 viability, CellTiter-Glo ATP luminescence, 48-72 h; also: nearly all actives have a fitted effect of over 55% in size
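First NIH 3T3 cells are plated at 400 cells/well; next compound is pinned in; then plates incubate 48 or 72 hr at 37 °C; finally CellTiter-Glo is added and luminescence read after 10 min.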
hNpr1 antagonist: blocks ANP-stimulated signaling of human Npr1 receptor. P16066. HEK293 hNpr1 GloSensor cGMP, ANP-stimulated luminescence. Potency, µM (doses to about 46.3 µM), for the others: at the top dose activity change, negative = inhibition, usual class: inhibitors. hit rate 1.6% among 76,000. AID 1347048; calls by dose curve; also: nearly all actives have a fitted effect of over 60% in size
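Compound pre-incubated 30 min at room temperature on GloSensor-loaded HEK293 cells stably carrying hNpr1 and the pGS-40F cGMP biosensor. Stimulation uses hNppA at 0.1 nM final; luminescence is taken at baseline and 20 min post-agonist.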
Active calls of the source: *; i = inactive; ? = inconclusive; / = no result shown; ! = not active in a repeat; [ ] = another dose, or the depositor's remark. Unless noted, calls follow the shape of the dose curve; as a rule, active = well fitted curve in the direction sought with a large enough effect; inconclusive = small, poorly fitted or top-dose-only effect, or another doubt; inactive = no such curve, though single readings can be large; an effect the other way counts as inactive or inconclusive. % is scaled to controls: 0 for no effect and ±100 for the full control effect; potency is read from the fitted curve at half-maximal effect.

SMILES	HEK cytotox	FLuc inh	GPT2 inh	3T3 cytotox	hNpr1 antagonist
O=C(NCC(F)(F)F)c1ccc2oc(-c3ccncc3)nc2c1	?	/	-14%	?	/
CCCNC(=O)NC[C@@H]1C=C(C)[C@H](Cc2nc3ccc(OC)cc3[nH]2)C[C@H]1C(C)C	?	i	-11%[88.5 µM]	40µM*	?
Cn1nccc1C(=O)N1CCC(Oc2ccc(-c3noc(-c4ccccc4)n3)cc2)C1 (stereo unspecified)	22µM*	/	i	?	/
Cc1ccc(-n2c(C3CCN(C(=O)Cc4ccccc4C)CC3)n[nH]c2=O)cc1	-5%	i	4%	?	0%
COCCCNc1ccnc(-c2nnc(C)n2-c2ccccc2)c1	-10%[172 µM]	i	-27%[88.5 µM]	100µM*	-14%[70.6 µM]
Cc1cc(NC(=O)C2CCN(c3cc(C(F)(F)F)ncn3)CC2)ccc1Br	25µM*	i	i	32µM*	?
CCn1ncc(NC(=O)Cn2ncc3cc(-c4cccc(C#N)c4)ccc32)n1	25µM*	i	-2%	?	?
O=C(NCC1CC1)C1CCN(c2nccc(Nc3ccccc3Cl)n2)CC1	32µM*	/	i	32µM*	/
O=C(NC1CCCC1)NC1CCN(Cc2cccc(-c3ccc(F)cc3F)c2)CC1	35µM*!	/	/	?	/
O=C(c1cccs1)N1CCC(n2cc(-c3nc(-c4ccccc4)no3)nn2)CC1	35µM*	i	-7%	?	?
O=C(NCc1ccc(F)cc1)c1nc2sccn2c1-c1ccccc1	-7%	/	1%	-24%	/
O=C(NCCCCN1CCOCC1)c1cc2ccccc2o1	/	/	i	/	/
CC(=O)Nc1cccc(-c2ncc3c(n2)OCCN(Cc2ccc(F)cc2F)C3=O)c1	?	i	-12%[88.5 µM]	?	-6%[70.6 µM]
O=C(Nc1ccc(Cl)cc1)N1CCCC(C(=O)N2CCC(c3nc4ccncc4[nH]3)C2)C1 (stereo unspecified)	i	/	1%	-10%	/
CC#CCn1cc2c3c(cccc31)[C@H](CC(C)C)N[C@H](C(=O)NCc1cccs1)C2	71µM*	i	0%[88.5 µM]	?	-15%[70.6 µM]
CC(=O)Nc1cccc(-c2cnc3n[nH]c(-c4ccc5c(c4)OCO5)c3n2)c1	22µM*	?	?	25µM*	-26%[70.6 µM]
O=C(NCc1ccccc1F)C1CCCCN1Cc1ccc(-c2ccsc2)cc1 (stereo unspecified)	?	/	4%	32µM*	/
COc1ccc(NC(=O)C2(C)CCCc3cnc(NCc4ccccc4)nc32)cn1 (stereo unspecified)	?	i	-23%[88.5 µM]	?	-16%[70.6 µM]
Cc1nn2c(c1-c1cccc3cn[nH]c13)N(C(=O)COc1ccccc1C(N)=O)CCC2	i	i	-14%[88.5 µM]	25µM*	-20%[70.6 µM]
O=C(NCc1cccc(C(F)(F)F)c1)c1ccc2nnc(-c3ccc(OC(F)(F)F)cc3)n2c1	?	/	i	?	/
COc1cc(OC)cc(C(=O)N2CCCC(c3noc(COc4ccccc4)n3)C2)c1 (stereo unspecified)	?	i	i	?	0%
Cn1c(C(=O)Nc2ccc(N3CCOCC3)cc2)cc2c1CCN(Cc1ccccc1)C2	-20%	i	22µM*	-22%	-1%
N#Cc1ccc(NC2CC(c3cc(N4CCC(O)C4)ncn3)C2)nc1 (stereo unspecified)	-9%	i	i	16µM*	1%
Cc1ccc(CC(=O)N2CCN(C(=O)c3nnn4c3COC(c3ccccc3)C4)CC2)cc1 (stereo unspecified)	-25%	i	3%	-14%	-14%
Cc1ccc(-c2cn3cc(C(=O)NCCN4CCOCC4)nc3s2)cc1	-5%	/	5%	-18%	/
SMILES	HEK cytotox	FLuc inh	GPT2 inh	3T3 cytotox	hNpr1 antagonist
CCCc1noc(-c2cn(C3CCN(C(=O)c4ccc(F)c(F)c4)CC3)nn2)n1	?	i	-6%	13µM*	-24%
COc1cccc(N2CCN(C(=O)c3noc(-c4ccc(C)cc4)n3)CC2)c1	?	20µM*	i	-20%	-8%
COc1ccccc1Oc1ncccc1CNC(=O)Nc1cccc(C#N)c1	?	i	-2%	32µM*	4%
O=C(C1CCCN([S+](=O)([O-])c2cccs2)C1)N1CCC(c2nc3ccncc3[nH]2)CC1 (stereo unspecified)	3%	/	i	-22%	/
CC(C)(N)c1ccc(-c2nc3ccccc3nc2-c2ccccc2)cc1	/	/	3%	/	/
COc1ccc(F)cc1-c1ccc(CN2CCCCC2C(=O)NCc2ccccc2F)cc1 (stereo unspecified)	25µM*	/	/	?	/
COc1ccccc1Cn1c(-c2ccc(Cl)cc2)nc(C)c(CCO)c1=O	32µM*	i	i	?	7%
Cc1cccc(-c2noc([C@@H]3Cc4nc[nH]c4CN3C(=O)C3CCCCC3)n2)c1	?	56µM*	i	?	-1%[70.6 µM]
Cc1ccc(C(=O)N2CCC(C(=O)N3CCC(N4Cc5cccn5C4=O)CC3)CC2)cc1	-14%	/	i	-17%	/
O=C(NCc1ccc(C(F)(F)F)cc1)c1nc2cccnc2n(C2CC2)c1=O	?	/	-5%	?	/
COc1cccc(-c2ccc(CN3CCCC(NC(=O)c4cccc(Cl)c4)C3)cc2)c1 (stereo unspecified)	?	/	i	32µM*	/
Cn1c(=O)n([C@@H]2CCN(C(=O)CCc3nc4ccccc4s3)C2)c2ncccc21	-13%	/	-6%	?	/
Cc1ccc(-c2cccc(CN3CCCC3C(=O)NCc3ccc(F)cc3F)c2)cc1Cl (stereo unspecified)	45µM*	/	/	?	/
CCOCC1(C)COc2ccc(C(=O)N(C)c3ccccc3)cc2N1 (stereo unspecified)	?	i	-9%[88.5 µM]	-18%[138 µM]	-13%[70.6 µM]
CCCC(=O)N1CCC(N2C(=O)C3(CCCCC3)C2c2ccccc2)CC1 (stereo unspecified)	?	i	-6%	?	4%
O=C(Nc1ccc(Cl)cc1)NC1CCN(Cc2cccc(-c3cccs3)c2)CC1	20µM*	/	-20%	13µM*	/
COc1ccc(NC(=O)c2cc3c(n2C)CCN(Cc2ccc(F)cc2)C3)cc1	?	?	0%	?	-3%
CC1(C(=O)NCc2cccnc2)CCc2cnc(Nc3ccccc3)nc21 (stereo unspecified)	89µM*	i	i	25µM*	2%[70.6 µM]
Cc1ccc(N2Cc3c(NCCCc4ccccc4)ncnc3N(C)CC2=O)cc1	?	i	-26%	?	6%
COc1ccccc1-c1cccc(C(=O)N2CCC[C@H]2C(=O)N2CCC(c3ccccc3)CC2)c1	?	/	i	?	/
Cn1c(=O)cc(C(=O)NC2CCCc3c2[nH]c2ccc(Cl)cc32)c2ccccc21 (stereo unspecified)	32µM*	i	i	?	0%

Source: PubChem BioAssay
